# The sample as a whole holds a higher share of hits than the screen did.
# ST2 IL33 inh: blocks human ST2 binding to IL-33 | Q01638 | hit rate 2.3% among 78,000 | inhibition, % for hits at 17 µM | AlphaLISA ST2-Fc/biotin-IL-33 interaction, 1 h; in the data active = inhibition above about 30%
# Target sequence (Q01638 whole entry, looked up): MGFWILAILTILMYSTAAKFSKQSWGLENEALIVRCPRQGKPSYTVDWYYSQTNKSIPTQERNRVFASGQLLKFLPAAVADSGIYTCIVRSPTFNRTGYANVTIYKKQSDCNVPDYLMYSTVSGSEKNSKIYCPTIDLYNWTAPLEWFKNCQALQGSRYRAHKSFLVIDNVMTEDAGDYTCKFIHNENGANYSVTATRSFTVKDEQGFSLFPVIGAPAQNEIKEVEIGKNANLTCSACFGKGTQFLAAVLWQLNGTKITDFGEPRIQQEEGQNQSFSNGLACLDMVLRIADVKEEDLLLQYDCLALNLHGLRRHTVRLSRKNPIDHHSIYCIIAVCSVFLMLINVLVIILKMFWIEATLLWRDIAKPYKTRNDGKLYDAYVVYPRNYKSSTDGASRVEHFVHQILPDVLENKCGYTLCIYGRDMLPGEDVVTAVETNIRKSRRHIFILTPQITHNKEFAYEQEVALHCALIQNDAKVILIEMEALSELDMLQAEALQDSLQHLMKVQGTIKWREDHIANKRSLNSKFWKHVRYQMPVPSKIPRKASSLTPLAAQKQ
# Starred values were filed as active, the others as inactive; i = inactive; ! = not confirmed by another sample.
SMILES,ST2 IL33 inh
Cc1cc(Cc2ccc(NC(=O)c3cccs3)c(C)c2)ccc1NC(=O)c1cccs1,i
CCN(CC)c1ccc(CNc2ccc3c(c2)ncn3C)cc1,50%*!
Cc1c(C(C)NC(=O)C2(c3ccccc3)CCCCC2)cnn1-c1ccccn1 (configuration not stated),i
CCC(C)NC(=O)CN(C)S(=O)(=O)c1ccc2c(c1)CCC(=O)N2 (configuration not stated),i
OC(COCc1ccc2c(c1)OCO2)CN1CCN(c2cccc(Cl)c2)CC1 (configuration not stated),i
Oc1oc(-c2ccc(Cl)cc2)nc1C=Nc1ccc(Br)cc1,i
Cc1ccc(C(=O)Nc2ncc(S(=O)(=O)c3ccc([N+](=O)[O-])cc3)s2)cc1C,i
O=c1[nH]c2ccccc2n1C1=CCN(c2nccc(N3CCC(O)C3)n2)CC1 (configuration not stated),i
COc1ccccc1CNC(=O)C[C@@H]1CCNC[C@@H]1Cc1cc(COc2ccccc2)on1,i
CCOc1ccccc1N1CCN(C(=O)CC2C(=O)NCCN2Cc2ccoc2)CC1 (configuration not stated),i
Cc1cccn2c(CC(=O)N3CCC(c4ccccc4C(=O)O)C3)cnc12 (configuration not stated),i
COCC(=O)Nc1ncc(S(=O)(=O)c2ccc([N+](=O)[O-])cc2)s1,38%*
Cc1cccc(N=Cc2cc3c(cc2[N+](=O)[O-])OCO3)c1C,39%*
COc1cc(/C=C2\C(=O)N(c3ccc(Cl)c(C(=O)O)c3)N=C2C)c([N+](=O)[O-])cc1OC,64%*
COc1cc(NC(=O)CCC2CCCN(C(=O)CCn3ccnc3C)C2)cc(OC)c1 (configuration not stated),i
CCn1c(C(C)NC(=O)C(C)(C)C)nc2ccccc21 (configuration not stated),i
Fc1ccc(C2=CSC3=NCCN23)cc1,i
COc1ccccc1/C=C1\N=C(c2cc([N+](=O)[O-])cc([N+](=O)[O-])c2)OC1=O,i
COc1ccc(C2=NN(S(=O)(=O)c3ccccc3)C(c3ccc(F)cc3)C2)cc1OC (configuration not stated),i
CC(=O)c1ccc(NC(=O)c2ccc3nc(-c4ccco4)c(-c4ccco4)nc3c2)cc1,40%*
CCC1Oc2ccccc2N(CC(=O)NCCN2CCCC2)C1=O (configuration not stated),i
Cc1ccc(Cl)cc1NC1=CC(=NS(=O)(=O)c2cccs2)c2ccccc2C1=O,56%*
O=C(O)c1ccc(N2CCCC2)c([N+](=O)[O-])c1,i
CCOc1ccc(-c2nc3cc(N=Cc4cccc([N+](=O)[O-])c4O)ccc3o2)cc1,i
COc1ccc([N+](=O)[O-])cc1NC(=O)c1cc2cc3ccc(C)cc3nc2s1,46%*
SMILES,ST2 IL33 inh
CCOc1cc(CN2CCCN(C)CC2)ccc1OC,i
CN1C[C@@H](NC(=O)C2CCCCC2)C[C@H]1c1nc(-c2ccccc2)no1,i
Nc1nc(-c2ccccc2)c(Br)c(=O)[nH]1,i
CCOC(=O)C1C(=O)C=C(c2ccc(F)cc2)CC1c1cccc(OC)c1OC (configuration not stated),i
CCN(Cc1cccc(C(=O)Nc2cc(C)nn2C)c1)CC1CCCO1 (configuration not stated),i
Cc1ccc2c(c1)c1c(n2C)C(C(N)=O)CCC1 (configuration not stated),32%*
CC(C)SCCn1nc(C2CCCNC2)n(-c2ccccc2)c1=O (configuration not stated),i
COc1ccc(C=Nc2ccc3[nH]c(=O)[nH]c3c2)cc1OC,i
Cc1cc(N2C(=O)c3ccc([N+](=O)[O-])cc3C2=O)no1,i
O=[N+]([O-])c1ccccc1S(=O)(=O)Nc1ccccn1,i
CCn1c(CCCNC(C)=O)nc2ccccc21,i
COc1cc(Br)cc(NC(=O)c2ccc([N+](=O)[O-])cc2)c1,i
COc1ccc2oc(=Nc3ccc(C(F)(F)F)cc3)c(C(=O)NC(C)=O)cc2c1,i
CSC1=N/C(=C\c2ccc(C(=O)O)cc2)C(=O)S1,i
Cc1nc2ccccc2c(=O)n1CC(=O)NCc1ccccc1,i
CC(=O)N1CCn2c3c(c4cc(C)ccc42)CCCC31 (configuration not stated),i
C/C(=C\c1nsc(Nc2ccc(Cl)c(Cl)c2)n1)NC(C)C,i
O=C(Nc1nc2ccccc2s1)C1c2ccccc2C(=O)N2CCc3ccccc3C12 (configuration not stated),i
O=C(CSc1ncn[nH]1)Nc1cc(C(F)(F)F)ccc1Cl,i
CCN(CC1CCCCO1)C(=O)CCNC(=O)c1ccccc1F (configuration not stated),i
O=C(c1ccc([N+](=O)[O-])cc1)c1ccc(Cl)c(Cl)c1,58%*
C=CCNC(=O)N[C@H]1[C@H](O)[C@@H](N2CCN(c3ccccc3OC)CC2)[C@@H]2OC[C@H]1O2,i
CCOc1ccc(Br)cc1/C=C(\C#N)c1nc2ccccc2[nH]1,i
CCN1CCN(CC(=O)c2cc(C)n(-c3ccc(C)c(C)c3)c2C)CC1,i
O=C(Nc1nnc(CCS(=O)(=O)c2ccc(Br)cc2)s1)c1cccs1,i
SMILES,ST2 IL33 inh
COc1cc(C(=O)N2CCN=C2SCc2cccc(Cl)c2)cc(OC)c1OC,i
COc1ccc(CNC(=O)C[C@@H]2CCNC[C@@H]2Cc2cc(-c3ccccc3)on2)cc1OC,i
COc1ccc(Cl)cc1N1C(=O)C2CCCN2C1c1cccc(Br)c1 (configuration not stated),i
COc1ccc(/C=C2/SC(=O)N(CC(=O)Nc3cc(C)on3)C2=O)cc1OC,35%*
Cc1ccc(N(CC(=O)O)S(C)(=O)=O)cc1C,i
COc1c(-c2ccc(O)c(O)c2)oc2cc(O)cc(O)c2c1=O,i
c1cncc(CNc2c3ccccc3nc3ccccc23)c1,i
CCOc1ccc(C2Nc3ccccc3NC3=C2C(=O)CCC3)cc1 (configuration not stated),i
Cc1ccccc1N1CCN(Cc2ccco2)CC1,i
Cc1ccc(CNS(=O)(=O)c2cc(Br)cc3c2N(C(=O)C2CC2)CC3)cc1,i
CC(=O)c1ccc(OCCn2cnc3c(N)ncnc32)cc1,i
O=C(N=c1scc(-c2ccccc2)n1-c1ccccc1)c1ccco1,i
CC(=O)Nc1nc(C)c(-c2csc(Nc3ccc(Br)cc3)n2)s1,i
CCc1ccc(S(=O)(=O)N=C2C=C(Nc3ccc(O)cc3)C(=O)c3ccccc32)cc1,91%*
COc1ccccc1CN1CCCCCC1,i
COc1ccc(CC(=O)NC2CCCCC2C)cc1 (configuration not stated),i
CC1=CC(=NC(=NS(=O)(=O)c2ccc(C)cc2)c2ccccc2)C(C)=CC1=O,44%*
CCCCNC(=O)CC1Sc2ccccc2NC1=O (configuration not stated),i
COc1nc(N)nc(C(C)(C)C)n1,i
c1ccc(COc2cccc(CN3CCN(c4ncccn4)CC3)c2)cc1,i
Cc1ccc(S(=O)(=O)N2CCN(C(=O)c3ccccc3)C2)cc1[N+](=O)[O-],i
CCSC1=N/C(=C\c2ccc(C)s2)C(=O)S1,57%*
COc1cccc(C2C(N3C(=O)c4ccccc4C3=O)C(=O)N2c2ccc(C)c(F)c2)c1 (configuration not stated),i
COc1ccc(Nc2cc(C)nc(Nc3ccc(NC(=O)CCC4CCCCC4)cc3)n2)cc1,40%*
CSc1nc2ccccc2n1CCOc1ccc(C)cc1,i
